“And” between values parts separate entries of the source, which are not always exact repeats. Equal entries are not always repeated. The source made the active and inactive calls. How the source made its calls: active means hit-call score of the fitted dose curve at least 0.9, where 1 is the maximum; inactive means score below 0.9.
What follows are molecules tested on Matrix Metallopeptidase 1 (MMP1), MMP1 (gene 4312) (assay: BSK_BE3C_MMP1: BioMAP Diversity Plus: BE3C Assay for Matrix Metallopeptidase 1 (MMP1) Biomarker Activity (AID 2283024)). Conditions: primary human bronchial epithelial cells; actives raise or lower the signal.
Protocol: BSK_BE3C is a cell-based, multiplexed-readout assay that uses bronchial epithelial cell, a human lung primary cell, with measurements taken at 24 hours after chemical dosing in a 96-well plate.BSK_BE3C_MMP1 is an assay component measured in the BSK_BE3C assay. It measures MMP-1 antibody related to regulation of gene expression using ELISA technology.Data from the assay component BSK_BE3C_MMP1 was analyzed into 1 assay endpoint. This assay endpoint, BSK_BE3C_MMP1, was analyzed with bidirectional fitting relative to DMSO as the negative control and baseline of activity. Using a type of binding reporter, gain or loss-of-signal activity can be used to understand changes in the signaling as they relate to the gene MMP1. Furthermore, this assay endpoint can be referred to as a primary readout, because this assay has produced multiple assay endpoints where this one serves a signaling function. To generalize the intended target to other relatable targets, this assay endpoint is annotated to the protease intended target family, where the subfamily is matrix metalloproteinase.
The levels of cell surface (or secreted, indicated by the prefix "s") biomarker endpoints were measured by ELISA. Overt cytotoxicity to cells in confluent adherent cultures (all systems other than the BT system) was assessed by measuring total protein levels using sulforhodamine B (SRB) staining in parallel cultures at the time of biomarker measurements, indicated as SRB endpoints. For proliferation assays for adherent cell types, individual cell types are cultured at sub-confluence and relative cell numbers quantified by SRB staining at time points optimized for each system (48 h: 3C and CASM3C systems; 72 h: BT and HDF3CGF systems; 96 h: SAg system). SRB was performed by staining cells with 0.1% SRB after fixation with 10% TCA and reading wells at 560 nm.Viability and proliferation of PBMC (T cells) was quantified by Alamar Blue reduction for the SAg and BT systems. For PBMC viability (referred to as PBMC Cytotoxicity within the assay endpoint names), cells were plated (75,000/well in a 96-well plate) and then chemical samples added for 1 h before addition of activators, SEB and TSST-1 (20 ng/mL final concentration each). Cells were incubated for 90 h. Then, Alamar Blue (20 uL/well) (Invitrogen, Cat DAL1100) was added for 6 h, and the plates were read with a fluorescence microplate reader at 546/580 nm (excitation/emission). For PBMC proliferation, cells were plated and activated as above but incubated for only 16 h prior to addition of Alamar Blue. Plates were read after 6 h.

Row | Structure (SMILES) | outcome | AC50
1 | O=C1OC[C@H](Cc2cccc(O)c2)[C@H]1Cc1cccc(O)c1 | inactive | 
2 | CC1(C)C2=CCCC(C)(C)[C@]23CC[C@H]1C3 | inactive | 
3 | CS(=O)(=O)OCCCCOS(C)(=O)=O | inactive | 
4 | c1ccc2cc(Nc3ccc(Nc4ccc5ccccc5c4)cc3)ccc2c1 | inactive | 
5 | CC(C=O)Cc1ccc(C(C)(C)C)cc1 (stereo not given) | inactive | 
6 | C=CC(C)(O)CCC=C(C)C (stereo not given) | inactive | 
7 | CCCCOC(=O)CCCCCCCC(=O)OCCCC | inactive | 
8 | CCCCCCCCCCCCCCCC(=O)OC/C=C(C)/C=C/C=C(C)/C=C/C1=C(C)CCCC1(C)C | inactive | 
9 | C[C@@H]1CCN(C(=O)[C@H](CCCN=C(N)N)NS(=O)(=O)c2cccc3c2NC[C@H](C)C3)[C@@H](C(=O)O)C1 |  | 0.0398 µM (active)
10 | O=C1OC2(c3ccccc31)c1ccc(O)c(Br)c1Oc1c2ccc(O)c1Br | inactive | 
11 | Cc1cc(CCC(=O)OCCOCCOCCOC(=O)CCc2cc(C)c(O)c(C(C)(C)C)c2)cc(C(C)(C)C)c1O | inactive | 
12 | C=C(C)C(=O)OCC(CC)(COC(=O)C(=C)C)COC(=O)C(=C)C | inactive | 
13 | CCCCCCC(CO)CCCC (stereo not given) | inactive | 
14 | CS(=O)(=O)c1ccc(C2=C(c3ccccc3)C(=O)OC2)cc1 | inactive | 
15 | CCN(CC)C(=O)N(CC)CC | inactive | 
16 | CN(C)C(=O)Nc1ccc(Oc2ccc(Cl)cc2)cc1 | inactive | 
17 | CC=Cc1ccc(OCC)c(O)c1 | inactive | 
18 | CSCCC=O | inactive | 
19 | CC(C)(C)CC(C)(C)c1ccc(OCCOCC[N+](C)(C)Cc2ccccc2)cc1 |  | 6.86 µM (active)
20 | CCC(C)c1cc([N+](=O)[O-])cc([N+](=O)[O-])c1OC(=O)OC(C)C (stereo not given) |  | 35.1 µM (active)

Row | Structure (SMILES) | outcome | AC50
21 | CCCCN(CCCC)C(=O)N(CCCC)CCCC |  | 20 µM (active)
22 | O=C1c2ccccc2C(=O)c2c(O)ccc(O)c21 | inactive | 
23 | CN(c1nccc(=O)[nH]1)C1CCN(c2nc3ccccc3n2Cc2ccc(F)cc2)CC1 |  | 0.00777 µM (active)
24 | CC(=O)c1c(C)c([N+](=O)[O-])c(C(C)(C)C)c([N+](=O)[O-])c1C | inactive | 
25 | Clc1cc(Cl)c(-c2c(Cl)c(Cl)cc(Cl)c2Cl)cc1Cl | inactive | 
26 | COc1cc(Cl)c(OC)cc1N | inactive | 
27 | COc1ccc(OC)c(N=Nc2c(O)ccc3ccccc23)c1 | inactive | 
28 | CCOC(=O)C(C#N)=C(c1ccccc1)c1ccccc1 |  | 25.2 µM (active) and 31.1 µM (active)
29 | c1ccc(Oc2ccccc2)cc1 | inactive | 
30 | CN(C)C(=S)SC(=S)N(C)C | inactive | 
31 | CC(=O)C1(C)CC2=C(CCCC2(C)C)CC1C (stereo not given) |  | 27.5 µM (active)
32 | C1=CC2C3C=CC(C3)C2C1 (stereo not given) | inactive | 
33 | O=CN1CCOCC1 | inactive | 
34 | CCCCCC(C=O)=Cc1ccccc1 |  | 0.096 µM (active)
35 | C=C(C)C(=O)OCCOCCOCCOC(=O)C(=C)C | inactive | 
36 | O=C(Nc1ccc2c(O)c(N=Nc3ccc(N=Nc4ccc(S(=O)(=O)O)cc4)cc3)c(S(=O)(=O)O)cc2c1)c1ccccc1 |  | 16 µM (active) and 10.4 µM (active)
37 | c1ccc(CCc2ccccc2)cc1 |  | 20 µM (active)
38 | IC(I)I | inactive | 
39 | CC(C)(N=C=O)c1cccc(C(C)(C)N=C=O)c1 | inactive | 
40 | CC(CN=Cc1ccccc1O)N=Cc1ccccc1O (stereo not given) | inactive | 
